Measured values from PubChem BioAssay (NCI).
This is part of a sample that, as a whole, favours compounds with a hit. Of some 83,000 tested, about 20% had one in any assay.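 How to read the values: 0–100, growth inhibition (40 = 60% inhibited); 0, no net growth; -100 to 0, cell death (-40 = 40% of starting cells died; -100 = all dead).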 Values without a mark were called inactive. Calls of active or inactive are those of the source. The calls were made as follows: active = growth percent below 10; inactive = the rest.

Tests used:
Test in all cases: NCI-60 one-dose screen, 48 h (100 = growth as untreated, 0 = no growth, -100 = all killed)
Settings in all cases: 10 µM unless noted
SK-MEL-2 melanoma = test system: SK-MEL-2 melanoma
EKVX NSCLC = test system: EKVX NSCLC
SN12C renal = test system: SN12C renal
UO-31 renal = test system: UO-31 renal
TK-10 renal = test system: TK-10 renal
ACHN renal = test system: ACHN renal
CAKI-1 renal = test system: CAKI-1 renal
A498 renal = test system: A498 renal
MOLT-4 leukemia = test system: MOLT-4 leukemia
SR leukemia = test system: SR leukemia
OVCAR-8 ovarian = test system: OVCAR-8 ovarian
OVCAR-5 ovarian = test system: OVCAR-5 ovarian
OVCAR-4 ovarian = test system: OVCAR-4 ovarian
IGROV1 ovarian = test system: IGROV1 ovarian
OVCAR-3 ovarian = test system: OVCAR-3 ovarian
HS 578T breast = test system: HS 578T breast
NCI/ADR-RES ovarian = test system: NCI/ADR-RES ovarian
RPMI-8226 leukemia = test system: RPMI-8226 leukemia
SK-OV-3 ovarian = test system: SK-OV-3 ovarian
CCRF-CEM leukemia = test system: CCRF-CEM leukemia

Compound	growth (SK-MEL-2 melanoma)	growth (EKVX NSCLC)	growth (SN12C renal)	growth (UO-31 renal)	growth (TK-10 renal)	growth (ACHN renal)	growth (CAKI-1 renal)	growth (A498 renal)	growth (MOLT-4 leukemia)	growth (SR leukemia)	growth (OVCAR-8 ovarian)	growth (OVCAR-5 ovarian)	growth (OVCAR-4 ovarian)	growth (IGROV1 ovarian)	growth (OVCAR-3 ovarian)	growth (HS 578T breast)	growth (NCI/ADR-RES ovarian)	growth (RPMI-8226 leukemia)	growth (SK-OV-3 ovarian)	growth (CCRF-CEM leukemia)
Cc1ccc(-c2cc3nc(-c4ccccc4)nc(C(Cl)Cl)n3n2)cc1	26.7%	-68% (active)	55.5%	-99.7% (active)	-97.9% (active)	-99.3% (active)	-86.4% (active)	-73.8% (active)	89.3%	71.2%	-25.5% (active)	-27.2% (active)	-46% (active)	46%	-94.5% (active)	-42.1% (active)	-30.7% (active)	–	–	–
CCN(CC)CCCC(C)Nc1c2ccc(Cl)cc2nc2cc(OC)c(OC)cc12 (centres undefined)	48%	53.7%	34.3%	-41% (active)	2.47% (active)	-76.2% (active)	9.87% (active)	54.6%	-8.8% (active)	-14.2% (active)	14.1%	50.9%	-30.7% (active)	24.3%	34.4%	44.2%	28.8%	-33% (active)	40.5%	–
Cc1ccc(-c2cc3nc(C(Cl)Cl)nc(-c4cccnc4)n3n2)cc1	77.8%	-2.59% (active)	55.1%	35.9%	6.78% (active)	1.65% (active)	2.71% (active)	37.3%	27.8%	14.6%	22.7%	24.2%	9.57% (active)	33.6%	-40.7% (active)	28.3%	-3.44% (active)	16.5%	–	–
N=C(N)c1ccc(-c2ccc(-c3cncc4ccccc34)s2)cc1F	-40.4% (active)	-77% (active)	-93.1% (active)	-87.3% (active)	-91.2% (active)	-97.5% (active)	-87.5% (active)	73.8%	-24.6% (active)	-3.96% (active)	-51.6% (active)	-94.7% (active)	-78.6% (active)	-87.5% (active)	-91.6% (active)	88.9%	1.93% (active)	–	–	–
O=C(c1c[nH]c(=O)c(-c2ccccc2)c1)c1ccccc1O	93.1%	94.7%	85.2%	68.6%	94.8%	82.8%	85%	76.8%	–	–	85.6%	88.5%	95.8%	82.7%	98.4%	80%	82.4%	95.2%	83.6%	99.5%
ClC(Cl)c1nc(-c2ccccc2)nc2cc(-c3ccccc3)nn12	103%	58.6%	72.1%	58.7%	21.6%	46.2%	50.6%	80.7%	101%	90.7%	81.3%	121%	63.4%	67%	–	63%	54.6%	17.3%	–	–
Cc1[nH]c2ccc(F)cc2c1CCNC(=O)C1CCN(C(=O)c2ccccc2)CC1	98.9% [25 µM]	77.9% [25 µM]	94.5% [25 µM]	67.6% [25 µM]	91.1% [25 µM]	97% [25 µM]	68.2% [25 µM]	56.2% [25 µM]	88% [25 µM]	97.3% [25 µM]	93.3% [25 µM]	95.1% [25 µM]	78.6% [25 µM]	82.5% [25 µM]	98.2% [25 µM]	87.7% [25 µM]	95.5% [25 µM]	10% [25 µM]	–	–
O=C(CSc1nc2ccccc2[nH]1)c1ccc(N2CCOCC2)cc1	113%	80.4%	105%	85.5%	118%	105%	99%	85.8%	135%	129%	96%	102%	96.5%	105%	106%	99%	91.9%	109%	101%	–
CCCCN(CCCC)c1ccc(C(=N)c2ccc(N(CCCC)CCCC)cc2)cc1	-79.1% (active)	-13.9% (active)	-94.1% (active)	-71.1% (active)	-83.9% (active)	-100% (active)	-37.6% (active)	-25.7% (active)	–	–	-82.1% (active)	-82.4% (active)	-79.3% (active)	-53.5% (active)	–	-45% (active)	-87.5% (active)	-74.3% (active)	-22.6% (active)	–
COc1cc2c(cc1OCCCCCn1c3ccccc3c3ccccc31)N=C[C@@H]1CCCN1C2=O	-65.7% (active)	46.6%	-54.8% (active)	-75.8% (active)	-37.8% (active)	-63% (active)	38.3%	–	-39.9% (active)	-54.5% (active)	-30.6% (active)	-50% (active)	-7.21% (active)	-68.9% (active)	-80.5% (active)	-63.4% (active)	-6.33% (active)	-39.2% (active)	-47.4% (active)	-0.543% (active)
Cc1ccc(S(=O)(=O)n2cc(C(=O)C(=O)N3CCOCC3)c3ccccc32)cc1	97%	88%	87.8%	59.7%	94.6%	83.9%	80.1%	–	81.5%	77.8%	91.5%	85.7%	89.1%	–	91.4%	101%	75.1%	59.6%	97.9%	93.6%
COc1cc([N+](=O)[O-])c2ncccc2c1O	4.77% (active)	105%	33.7%	25.6%	89.2%	88.8%	82.9%	–	119%	107%	78.5%	76.4%	104%	51.8%	83.1%	-3.86% (active)	91.1%	75.6%	37%	61.3%
COc1cc(-c2nc(N=Nc3c(O)[nH]c4ccc(Br)cc34)[nH]c(=O)c2C#N)cc(OC)c1OC	102%	100%	97.4%	90%	111%	101%	91.1%	–	96.2%	88.2%	93.5%	101%	101%	101%	102%	93.8%	102%	98.2%	108%	94.5%
CC(C)c1ccc2occ(C=C3C(=O)NC(=O)NC3=O)c(=O)c2c1	93.5%	117%	91.5%	86.6%	84.6%	104%	103%	–	66.8%	73.1%	80.1%	123%	89.1%	120%	95.6%	111%	90.1%	74.8%	109%	77.8%
O=C(O)/C=C/C(=O)c1ccc(Cl)cc1	109%	114%	112%	90.1%	105%	106%	107%	107%	–	–	95.9%	115%	116%	114%	105%	119%	109%	115%	107%	–
O=C1/C(=C/c2ccccc2)CN(C(=O)CCN2CCC(=NO)CC2)C/C1=C\c1ccccc1	55.2%	1.08% (active)	-18.6% (active)	-84% (active)	0.636% (active)	-11% (active)	-6.16% (active)	–	8.95% (active)	7.97% (active)	13.6%	5.29% (active)	15.3%	-5.65% (active)	–	17%	14.6%	-28.6% (active)	77.5%	-2.62% (active)
C=COC(=O)CCCCCCCCC	108%	94.1%	106%	85.7%	109%	104%	92.8%	96.4%	–	–	101%	111%	109%	97.1%	–	102%	103%	100%	111%	–
